In PubChem BioAssay (Tox21):
Inconclusive results are not listed. Entries that show only a call come without a potency. Values without a mark were called inactive. Calls of active or inactive are those of the source. Unless noted, the call rests on the fitted dose curve; in most records, active means well fitted curve in the direction sought with a large enough effect in the repeat runs; inconclusive means weak or mixed curves; inactive means no such curve, though single readings can be large; an effect the other way counts as inactive or inconclusive.

How the values were obtained:
[1] = qHTS assay to identify small molecule antagonists of the retinoid acid receptor (RAR) signaling pathway - cell viability counter screen (AID 1159551); further: nearly all actives have a fitted effect of over 35% in size
Method in brief: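 C3RL4 RARE-luciferase line; cpds + retinol 1 uM final, 6 h, 37 C/5% CO2; CellTiter-Glo ATP luminescence, 30 min RT.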

[2] = qHTS assay to identify small molecule antagonists of the retinoic acid receptor (RAR) signaling pathway (AID 1159552; further: nearly all actives have a fitted effect of over 50% in size)
Method in brief: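 C3RL4 RARE-luc cells, overnight plating; retinol 1 uM final added right after compound; 6 hr 37 C; luciferase read at 30 min RT.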

[3] = qHTS assay to identify small molecule agonists of the retinoic acid receptor (RAR) signaling pathway (AID 1159553); conditions: C3RL4 RARE luciferase reporter, agonist, 6 h; activation: at 73.3 µM (top of the series)
Method in brief: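 RARE-luc C3RL4 cells; overnight attachment 37 C/5% CO2; compound (DMSO) 6 hr; luciferase reagent, 30 min RT; luminescence read-out.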

[4] = target: Luciferin 4-monooxygenase (Photinus pyralis) (UniProt P08659); test: qHTS assay to identify small molecule inhibitors of firefly luciferase (AID 1224835); further: nearly all actives have a fitted effect of over 25% in size
Method in brief: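 Biochemical qHTS: compounds run as interplate titrations against purified firefly enzyme, with D-luciferin and ATP each at its KM concentration. Light output recorded by CCD imaging.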

[5] = qHTS assay to identify small molecule agonists of the constitutive androstane receptor (CAR) signaling pathway - cell viability counter screen (AID 1224836); further: nearly all actives have a fitted effect of over 45% in size
Method in brief: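 Using CellTiter-Fluor, viability of HepG2 cells harbouring hCAR and CYP2B6-2.2kb was measured following 23 h incubation with a 15-concentration compound series plus PK11195 (0.75 uM final).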

[6] = qHTS assay to identify small molecule antagonists of the constitutive androstane receptor (CAR) signaling pathway - cell viability counter screen (AID 1224837); further: nearly all actives have a fitted effect of over 45% in size
Method in brief: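 Read-out: CellTiter-Fluor fluorescence after 23 hr at 37 C/5% CO2. Cells: HepG2 double-stable for hCAR and CYP2B6-2.2kb. Compounds tested at 15 concentrations in the presence of CITCO, final concentration 50 nM.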

[7] = target: Nuclear receptor subfamily 1 group I member 3 (Homo sapiens) (UniProt Q14994); test: qHTS assay to identify small molecule antagonists of the constitutive androstane receptor (CAR) signaling pathway (AID 1224838);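 further: HepG2 cells stably expressing hCAR with CYP2B6 luciferase reporter stimulated by CITCO; nearly all actives have a fitted effect of over 40% in size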; further: potency means the concentration at half of the fitted maximal effect
Method in brief: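 Read-out: ONE-Glo luciferase luminescence after 30 min at room temperature. HepG2-CYP2B6-hCAR double-stable cells, compounds in 15-point titration plus 50 nM CITCO final, 24 h at 37 C/5% CO2.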

[8] = target: Nuclear receptor subfamily 1 group I member 3 (Homo sapiens) (UniProt Q14994); test: qHTS assay to identify small molecule agonists of the constitutive androstane receptor (CAR) signaling pathway (AID 1224839); further: nearly all actives have a fitted effect of over 15% in size; further: potency means the concentration at half of the fitted maximal effect;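 on activation: HepG2 cells stably carrying human CAR and a CYP2B6 luciferase reporter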
Method in brief: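 Double-stable HepG2 cells (hCAR, CYP2B6-2.2kb) seeded 4 h before compound addition. Exposure 24 h with 0.75 uM PK11195 final. Luciferase detected by ONE-Glo.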

[9] = qHTS assay to identify small molecule antagonists of the estrogen related receptor signaling pathway with the pleiotropic PPARgamma coactivator (PGC) from Tox21 10K library - cell viability counter screen (AID 1224840; active means well fitted cell-killing curve with a large enough effect in the repeat runs, not every such curve was filed as active; further: nearly all actives have a fitted effect of over 40% in size)
Method in brief: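 Fluorescence read-out of CellTiter-Fluor viability reagent, added after cells had been exposed to compound in DMSO for 17.5 h at 37 C; 30 min development at 37 C/5% CO2. Cells: PGC/ERR line, 2,000/well.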

[10] = qHTS assay to identify small molecule agonists of the estrogen related receptor signaling pathway with the pleiotropic PPARgamma coactivator (PGC) from Tox21 10K library (AID 1224842); further: nearly all actives have a fitted effect of over 15% in size
Method in brief: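 PGC/ERR reporter cell line, 2,000 cells per well, incubated 6 h at 37 C before 23 nL compound in DMSO was added. After 18 h at 37 C, One-Glo luminescence read following 30 min at room temperature.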

[11] = qHTS assay to identify small molecule antagonists of the estrogen related receptor (ERR) signaling pathway from Tox21 library - cell viability counter screen (AID 1224834); further: nearly all actives have a fitted effect of over 30% in size; further: potency means the concentration at half of the fitted maximal effect
Method in brief: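 Multiplexed viability counter screen in ERR cells: 17.5 h compound exposure at 37 C, CellTiter-Fluor added, 30 min at 37 C/5% CO2, fluorescence read.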

[12] = qHTS assay to identify small molecule antagonists of the estrogen related receptor signaling pathway with the pleiotropic PPARgamma coactivator (PGC) from Tox21 10K library (AID 1224841; call rule not given here; further: actives are mostly falling curves and most rising ones were filed inactive; nearly all actives have a fitted effect of over 50% in size; further: potency means the concentration at half of the fitted maximal effect)
Method in brief: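 Luminescence read-out (One-Glo luciferase reagent, 30 min at room temperature) from PGC/ERR cells exposed to DMSO-dissolved test compounds for 18 h at 37 C; cells, 2,000 per well, had been preincubated 6 h before compound transfer.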

Sequence of Luciferin 4-monooxygenase (Photinus pyralis) (P08659 whole entry, looked up): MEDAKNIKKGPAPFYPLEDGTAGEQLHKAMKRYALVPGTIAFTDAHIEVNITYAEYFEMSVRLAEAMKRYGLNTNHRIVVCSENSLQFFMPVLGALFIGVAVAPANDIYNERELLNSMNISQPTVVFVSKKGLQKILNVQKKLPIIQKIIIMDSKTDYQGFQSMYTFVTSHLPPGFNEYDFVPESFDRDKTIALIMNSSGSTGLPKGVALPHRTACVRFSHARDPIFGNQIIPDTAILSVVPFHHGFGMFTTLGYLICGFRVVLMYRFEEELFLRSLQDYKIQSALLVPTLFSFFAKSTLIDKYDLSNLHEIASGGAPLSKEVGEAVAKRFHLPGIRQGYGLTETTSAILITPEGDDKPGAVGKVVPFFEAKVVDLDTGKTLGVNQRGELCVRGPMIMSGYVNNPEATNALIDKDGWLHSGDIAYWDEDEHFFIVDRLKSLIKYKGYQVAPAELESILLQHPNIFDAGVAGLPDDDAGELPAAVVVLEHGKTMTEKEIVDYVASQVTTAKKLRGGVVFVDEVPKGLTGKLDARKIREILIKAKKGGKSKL
Sequence of Nuclear receptor subfamily 1 group I member 3 (Homo sapiens) (Q14994 whole entry, looked up): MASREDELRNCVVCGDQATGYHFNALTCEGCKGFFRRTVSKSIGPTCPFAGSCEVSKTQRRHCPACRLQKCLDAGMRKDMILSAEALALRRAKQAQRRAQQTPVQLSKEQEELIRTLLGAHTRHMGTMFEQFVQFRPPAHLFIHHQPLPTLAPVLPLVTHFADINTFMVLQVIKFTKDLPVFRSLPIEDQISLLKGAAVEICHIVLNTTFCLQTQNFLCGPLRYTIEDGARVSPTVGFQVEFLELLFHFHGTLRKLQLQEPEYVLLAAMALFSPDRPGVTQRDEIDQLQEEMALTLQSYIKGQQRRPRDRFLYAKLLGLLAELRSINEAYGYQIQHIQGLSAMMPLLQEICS

Row | Compound | Potency [1] | Potency [2] | Potency [3] | Potency [4] | Potency [5] | Potency [6] | Potency [7] | Potency [8] | Potency [9] | Potency [10] | Potency [11] | Potency [12] | activity, negative = inhibition [2] | activation [8]
1 | O=C1Cc2ccccc2N1c1c(Cl)cccc1Cl | inactive | inactive | inactive | inactive | inactive | inactive | inactive | 30.6 µM (active) | inactive | inactive | – | – | – | –
2 | Cc1ccc2c(Br)cc(Br)c(O)c2n1 | inactive | inactive | inactive | inactive | inactive | inactive | inactive | inactive | – | – | – | – | – | –
3 | C[C@]1(Cn2ccnn2)[C@H](C(=O)O)N2C(=O)C[C@H]2S1(=O)=O | inactive | – | – | inactive | inactive | inactive | – | – | inactive | – | inactive | – | – | –
4 | Clc1ccc(Nc2nnc(Cc3ccncc3)c3ccccc23)cc1 | inactive | inactive | inactive | – | – | – | inactive | 7.5 µM (active) | inactive | inactive | – | 13.3 µM (active) | – | –
5 | COC(=O)C1=C(C)NC(C)=C(C(=O)O[C@@H]2CCCN(Cc3ccccc3)C2)[C@@H]1c1cccc([N+](=O)[O-])c1 | inactive | – | – | inactive | inactive | inactive | inactive | inactive | inactive | inactive | – | – | – | –
6 | Cc1cscn1 | inactive | – | – | inactive | inactive | inactive | – | – | inactive | – | inactive | – | – | –
7 | C[C@@]12CCC[C@H]1[C@@H]1CC[C@H]3C[C@@H](O)CC[C@]3(C)[C@H]1CC2 | inactive | inactive | – | – | inactive | inactive | inactive | inactive | inactive | – | inactive | inactive | – | –
8 | Cc1cc(=O)c2c(O)c3c(O)cc(=O)c4c3c3c(cc(O)c1c23)C(C)(C)C=4O | – | – | – | inactive | – | – | 2.59 µM (active) | – | – | – | 1.46 µM (active) | – | -5.37% [at 19 µM] | -14.4% [at 19 µM]
